{"source": "PubChem BioAssay (NCI)", "note": "This is part of a sample that, as a whole, favours compounds with a hit. Of some 83,000 tested, about 20% had one in any assay.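 Cells were grown in 96-well plates and exposed to the test compound at a single concentration for 48 hours; results are reported as percent growth, with values below 10 considered active.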 Values without a mark were called inactive. Activity calls are given as the source filed them.", "data": [{"system": "HL-60(TB) leukemia", "test": "NCI-60 one-dose screen, 48 h (100 = growth as untreated, 0 = no growth, -100 = all killed)", "settings": "10 µM unless noted", "values": [{"compound": "O=C(Nc1ccc(Cl)cn1)C1(c2ccccc2)CCCCC1", "growth": "51.5%"}, {"compound": "CCCCCCCCCCSC(=N)N", "note": "(tested in a mixture with another compound)", "growth": "62.8%"}, {"compound": "O=C1/C(=C/c2ccc(OCCCOc3ccc(Cl)cc3)cc2)N=C2SCCCN12", "growth": "93%"}, {"compound": "FC(F)(F)c1cccc(-c2nnn(Cc3cc(-c4cccc(Cl)c4)no3)n2)c1", "growth": "108%"}, {"compound": "CC(=O)Nc1cc(C(c2ccccc2)c2ccccc2)cc(C(c2ccccc2)c2ccccc2)c1C", "growth": "53.1%"}, {"compound": "CCc1ccc2c(c1)N(CCO)C1=C(C(=O)OC1)C2c1cccc(Br)c1", "note": "(stereo not given)", "growth": "-9.76% (active)"}, {"compound": "Cc1cccc(N=Cc2ccccc2O)c1C", "growth": "87.9%"}, {"compound": "Cc1ncc(C(=O)Nc2ccc(CN3CCN(C)CC3)c(C(F)(F)F)c2)cc1C#Cc1cnc2cccnn12", "growth": "-28.2% (active)"}, {"compound": "NN1CCOC(c2ccccc2)C1", "note": "(stereo not given)", "growth": "-22.4% (active)"}, {"compound": "O=C1Cc2c(sc3c(F)cccc23)C(c2ccccc2[N+](=O)[O-])N1", "note": "(stereo not given)", "growth": "116%"}, {"compound": "COC(OC)C1(c2ccccc2)NC(=O)NC1=O", "note": "(stereo not given)", "growth": "122%"}, {"compound": "c1ccc(N2c3nc4ccccc4cc3Sc3cc4ccccc4nc32)nc1", "growth": "97.2%"}, {"compound": "COc1cc2c(cc1[N+](=O)[O-])-c1ccc([N+](=O)[O-])cc1/C2=N/NC(N)=S", "growth": "88.3%"}, {"compound": "NC1C(N)C(N)C1N", "note": "(stereo not given)", "growth": "93.8%"}, {"compound": "COc1ccc(Cl)cc1NC(=O)C(Br)C(Br)C(=O)O", "note": "(stereo not given)", "growth": "1.26% (active)"}, {"compound": "Cc1ccc(S(=O)(=O)c2nc(-c3ccccc3)oc2SCC(N)=O)cc1", "growth": "65.3%"}, {"compound": "N=C(N)c1ccc(-c2ccc(-c3ccc(Cl)cc3Cl)o2)nc1", "growth": "-26.7% (active)"}, {"compound": "O=C(Nc1nccs1)c1noc2ccccc12", "growth": "95%"}, {"compound": "O=C(/C=C\\c1ccccc1Cl)c1ccccc1", "growth": "110%"}, {"compound": "CCCCC(=O)N(c1ccc(Nc2c3ccccc3nc3cc([N+](=O)[O-])ccc23)cc1)S(C)(=O)=O", "growth": "68.3%"}, {"compound": "CS(=O)(=O)c1ccc(Nc2nc(N[C@H]3CCCC[C@H]3N)nc3cc[nH]c(=O)c23)cc1", "growth": "-16.9% (active)"}, {"compound": "COc1cc2c(/C=C3\\C(=O)Nc4ccccc43)c(C(=O)O)[nH]c2cc1C", "growth": "110%"}, {"compound": "Cc1cc2c(-c3nc4ccccn4c3Nc3cccc4ccccc34)c(O)c(O)cc2c(O)c1-c1c(C)cc2c(-c3nc4ccccn4c3Nc3cccc4ccccc34)c(O)c(O)cc2c1O", "growth": "28.6%"}, {"compound": "NC(=O)CN1CCN(c2ccccc2Cl)CC1", "growth": "92.4%"}, {"compound": "CSCCC(NC(=O)C(Cl)Cl)C(=O)O", "note": "(stereo not given)", "growth": "98.1%"}]}]}
